Compounds with a hit are over-represented: about 2.4% of the library has one in this group of screens.
D2 ag-1 = activates the human D2 dopamine receptor. P14416. DiscoveRx PathHunter D2 beta-arrestin, luminescence, 90 min; 100% = 57 uM dopamine signal. activation, % (no concentration beside the values). 360,000 compounds, 0.084% hits. AID 624465; in the data active means activation above about 40%; inconclusive means between about 15% and that limit
Target sequence (P14416 whole entry, looked up): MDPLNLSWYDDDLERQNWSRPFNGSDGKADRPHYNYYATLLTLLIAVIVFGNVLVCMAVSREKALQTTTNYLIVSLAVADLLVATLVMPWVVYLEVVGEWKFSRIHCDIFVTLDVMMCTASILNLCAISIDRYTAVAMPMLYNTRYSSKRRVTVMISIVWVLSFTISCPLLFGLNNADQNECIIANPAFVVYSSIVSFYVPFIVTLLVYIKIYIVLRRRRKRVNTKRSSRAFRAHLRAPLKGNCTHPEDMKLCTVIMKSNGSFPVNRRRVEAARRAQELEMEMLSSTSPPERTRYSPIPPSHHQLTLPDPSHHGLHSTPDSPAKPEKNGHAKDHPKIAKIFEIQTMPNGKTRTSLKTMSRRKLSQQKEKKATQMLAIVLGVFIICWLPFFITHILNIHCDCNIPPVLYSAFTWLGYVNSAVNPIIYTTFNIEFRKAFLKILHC
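Agonist mode: compounds alone added to overnight-plated D2 PathHunter cells for 90 min at 37 C, with 57 uM final dopamine (EC100) defining full response. Beta-arrestin recruitment detected by chemiluminescent reagent, read after 1 h at ambient temperature.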
D2 PAM-1 = positive allosteric modulators of human D2 dopamine receptor. P14416. DiscoveRx D2 beta-arrestin cells, luminescence, 90 min; 100% = 57 uM dopamine signal. potentiation, % (test concentration not listed). 360,000 compounds, 0.23% hits. AID 624464; in the data active means potentiation above about 50%; inconclusive means mostly about 30% to 49%
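PathHunter D2 cells, attached overnight at 37 deg C, received compound in DMSO plus dopamine at EC20 (50 nM final) for 90 min at 37 deg C. Beta-arrestin recruitment was read as luminescence after 1 h with detection reagent at ambient temperature.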
D2 PAM-2 = positive allosteric modulators of human D2 dopamine receptor. P14416. HEK293 T-REx D2, calcium flux, EC20 dopamine potentiation. potentiation, % at 10 µM. 340,000 compounds, 0.34% hits;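 active means potentiation over 3 SD above the plate norm, cut at about 30% in these data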
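Potentiation of an EC20 dopamine calcium response measured kinetically over 180 s, after a preceding 180 s compound-only read flagging agonists. Cells: inducible Hek293 Trex D2 line, 4000/well, cultured overnight at 30 C before dye loading.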
D2 ag-2 = agonists of human D2 dopamine receptor; P14416; HEK293 T-REx D2 cells, calcium flux agonist mode; activation, % at 2 µM; 340,000 compounds, 0.53% hits;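 active means activation over 3 SD above normal in the single-dose calcium agonist read, cut at about 30% in these data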
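Tetracycline-induced HEK293 Trex cells with D2 receptor force-coupled to calcium signaling, plated overnight at 30 C and loaded with no-wash calcium dye. Calcium flux read kinetically for 180 s after compound addition; responses flag agonists.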
D2 antag = D2 dopamine receptor (human) antagonism | P14416 | 340,000 compounds, 2% hits | inhibition, % at 10 µM | HEK293 TREx D2 cells, calcium flux, dopamine EC80; in the data active means inhibition above about 30%; inactive means below that, where a call was filed
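Cells plated overnight at 30 C with tetracycline; no-wash calcium dye, 30–90 min RT; 10 s baseline; compound pinned; 180 s read; EC80 dopamine added; another 180 s read.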
Large screens that a line does not name were inactive.

CCCCOC(=O)/C=C/c1ccc(OC(=O)OC)c(OC(=O)OC)c1	D2 antag 74
CCCCOc1nnc(-c2ccc(OCC)cc2)c2ccccc12	none (no result: D2 ag-1, D2 PAM-1, D2 antag)
Cn1c(-c2ccc(Br)cc2)cnc1NCc1cccnc1	D2 antag 42.9
Cn1nc(-c2ccc(Cl)cc2)c2cc(C(=O)NCCCN3CCCC3)sc21	D2 antag 33
[O-][N+]1=c2ccc(Nc3ccccc3)cc2=NC12CCCCC2	D2 antag 32.5
CCC(C(=O)Nc1cc(OC)c(NC(=O)c2ccccc2)cc1OC)c1ccccc1 (stereo unspecified)	D2 antag 42
COc1ccc(CNC(=O)C2CCN(S(=O)(=O)c3cccc(C(F)(F)F)c3)CC2)cc1	none
CCc1ccc(-n2nc(CO)c(C(=O)NC(C)c3ccc(Cl)cc3)n2)cc1 (stereo unspecified)	none (no result: D2 ag-1, D2 PAM-1, D2 antag)
CCOc1ccc(N(CC(=O)Nc2cc(C)cc(C)c2)S(C)(=O)=O)cc1	D2 antag 40.8
Cc1ccc(NC(=O)CNC2CCCCC2)cc1Cl	D2 antag 30.3
COc1cc(NC(=O)c2cc(-c3ccccc3)on2)cc(OC)c1OC	none
CCOC(=O)c1c(C)[nH]c(CCC(=O)NCCCN2CCN(c3ccccc3F)CC2)c1C	none (no result: D2 ag-1, D2 PAM-1, D2 ag-2, D2 antag)
O=C(COC(=O)/C=C/c1cccc(F)c1)Nc1ccccc1	none
CN(C)c1ccc(/C=C/C(=O)c2ccc3c(c2)OCO3)cc1	D2 ag-2 68.4
O=c1[nH]c2ccccc2n1CCCN1CCN(C(c2ccccc2)c2ccccc2)CC1	D2 antag 84 (no result: D2 ag-1, D2 PAM-1)
C=CCn1c(=O)[nH]c2nc3cc(N=CN(C)C)c(C)cc3nc2c1=O	D2 ag-2 30
COc1ccc(-n2c(Cc3cccn3C)nnc2SCC(=O)N2CCC(C)CC2)cc1	none
CCOc1ccc(NC(=O)CCS(=O)(=O)c2cc3c4c(c2)CCN4C(=O)CC3)cc1	none (no result: D2 ag-1, D2 PAM-1, D2 antag)
CC1CCN(CCc2nc3cc(NC(=O)COc4ccccc4)ccc3n2C)CC1	D2 antag 59
CCOc1cccc2cc(C(=O)NCCC3=CCCCC3)c(=O)oc12	none
COc1ccccc1N1CCN(CC(=O)c2c(C)[nH]c3ccccc23)CC1	D2 antag 31
C=CCOC(=O)N1CCC2CC1c1c(-c3ccc(C(F)(F)F)cc3)cccc12 (stereo unspecified)	none (no result: D2 PAM-2, D2 ag-2, D2 antag)
Cc1cc(NC(=O)c2cccc(Oc3ccccc3)c2)n[nH]1	D2 PAM-2 74
Cc1cc(=O)n2nc(N3CCCC(C(=O)NCc4ccco4)C3)sc2n1 (stereo unspecified)	D2 antag 36
COc1ccccc1OC(C)C(=O)Nc1ccccc1C(=O)NCc1cccnc1 (stereo unspecified)	none
Cc1ccc(SCCOCCN2CCc3ccccc3C2)cc1	D2 antag 75.0
COc1ccc(C2=NN(C(=O)CSc3nc(=O)n4cccc(C)c4n3)C(c3ccc(C)cc3)C2)cc1 (stereo unspecified)	D2 antag 34
C=CCN(c1ccccc1)S(=O)(=O)c1cccc(C(=O)Nc2nnc(SCC)s2)c1	D2 antag 43
O=C(CN1CCN(Cc2ccccc2)CC1)NCc1ccc(Cl)cc1	none
Cc1ccc(/C=N/N2CCN(c3ccccn3)CC2)cc1	none
O=C(Cc1cnn(-c2ccccc2)c1)c1ccc(O)c(O)c1O	D2 ag-1 inconclusive, D2 PAM-1 109.8
CCCc1cc(N2CCCC(C(=O)NCc3ccc4c(c3)OCO4)C2)n2ncnc2n1 (stereo unspecified)	D2 PAM-2 36
CC(=O)c1ccc(NC(=O)C2CCCN(S(=O)(=O)c3ccc4c(c3)CCCN4C(C)=O)C2)cc1 (stereo unspecified)	none (no result: D2 ag-1, D2 PAM-1, D2 antag)
Cc1ccc(-c2nnc(NC(=O)Cc3ccc(F)cc3)o2)c(C)c1	D2 antag 67
Cc1cc(NC(=O)COc2ccccc2)cc(-c2nc3ccccc3o2)c1O	none (no result: D2 ag-1, D2 PAM-1, D2 antag)
Cc1cc(C)n(-c2ccc(C(=O)OCC(=O)N(CC(C)C)C3CCS(=O)(=O)C3)cc2)n1 (stereo unspecified)	D2 antag 51.5
O=C(c1nc2ncccn2n1)N1CCN(c2ccc(F)cc2)CC1	D2 PAM-2 31
CCn1cc(S(=O)(=O)N2CCN(Cc3cccc(Cl)c3)CC2)cn1	D2 antag 33.5
COc1ccc(/C=C/C(=O)Nc2ccccc2C(F)(F)F)cc1	none
COc1ccc(S(=O)(=O)N2CCCCCC2)cc1C(=O)N1CCN(c2ccc(F)cc2)CC1	none (no result: D2 PAM-2, D2 ag-2, D2 antag)
COc1ccc(Br)cc1CN1CCCC(C(=O)N2CCCCCC2)C1 (stereo unspecified)	D2 antag 32
O=C(O)/C(=C\c1cccc(F)c1)c1ccc(S(=O)(=O)N2CCCCC2)s1	none
CC(C)c1ccc(NC(=O)C2(C)Cc3ccccc3C(=O)O2)cc1 (stereo unspecified)	none (no result: D2 ag-1, D2 PAM-1, D2 antag)
CC(C)Oc1ccc(C(=O)Nc2nc3ccccc3[nH]2)cc1	D2 PAM-2 105
CN(C)CCNc1oc(-c2ccccc2Cl)nc1S(=O)(=O)c1ccccc1	none
Cc1ccc(NC2=C(NC(=O)c3ccccc3)C(=O)c3ccccc3C2=O)cc1Cl	D2 PAM-1 65.0
CC1CCN(C(=O)c2c(NC(=O)c3ccccc3Cl)sc3c2CCC(C(C)(C)C)C3)CC1 (stereo unspecified)	none (no result: D2 ag-1, D2 PAM-1, D2 antag)
CC1(C(=O)NCCc2ccccc2)Cc2c(-c3cccc(C(N)=O)c3)ccnc2O1 (stereo unspecified)	none (no result: D2 PAM-2, D2 ag-2, D2 antag)
COC(=O)c1c(C)sc(-c2c(-c3ccc(F)cc3)[nH]c3[nH]c(=O)[nH]c(=O)c23)c1O	none (no result: D2 ag-1, D2 PAM-1, D2 antag)
CNc1oc(-c2cccs2)nc1C#N	none (no result: D2 PAM-2, D2 ag-2, D2 antag)
COc1ccc(C(C)C)cc1S(=O)(=O)NCc1ccccn1	none
Oc1ccc[n+](/C=C\c2ccccc2)c1	D2 antag 38
COC(=O)c1cc(OC)c(OC)cc1NC(=O)c1ccco1	none
COc1ccc(OCC(O)Cn2c(N)nc3c2c(=O)[nH]c(=O)n3C)cc1 (stereo unspecified)	none
NNc1nc(Nc2ccc([N+](=O)[O-])cc2)nc(N2CCCCCC2)n1	none
C/C(=N\Nc1ccc(Cl)c(C(=O)O)c1)c1ccc(Br)s1	D2 antag 47.1
Cc1noc(C)c1S(=O)(=O)NCCN1CCN(c2ccccc2)CC1	D2 ag-2 31.3, D2 antag 32.6
CCOC(=O)C1=C(CN2CCN(c3ccccc3F)CC2)NC(=O)NC1c1ccc(OC)cc1 (stereo unspecified)	none (no result: D2 ag-1, D2 PAM-1, D2 antag)
COc1ccc(S(=O)(=O)Cc2ccc(C(=O)N3CCN(Cc4ccccc4)CC3)o2)cc1	none
CC(=O)Nc1sc(NC(=O)c2ccccc2)nc1-c1cccs1	none
Cc1ccc(S(=O)(=O)Cc2ccc(C(=O)N3CCc4ccccc4C3)o2)cc1	D2 PAM-2 58
CCOc1ccc(NC(=O)c2sc3nc4c(c(-c5ccc(OC)cc5)c3c2N)C(=O)CC(C)(C)C4)cc1	none (no result: D2 ag-1, D2 PAM-1, D2 antag)
Cc1ccc(C2=NS(=O)(=O)N(C)C(C(=O)Nc3ccc4c(c3)OCO4)=C2)cc1	none
